What all share (details): Compound concentration 20.0 uM
The target in assay [1] is Tyrosine-protein kinase ABL1 (Homo sapiens) (UniProt P00519).
Assay [2] has as its target Bromodomain-containing protein 4 (Homo sapiens) (UniProt O60885).
Assay [3] concerns the target Cyclin-dependent kinase 2 (Homo sapiens) (UniProt P24941).
The target of assay [4] is Casein kinase I isoform delta (Homo sapiens) (UniProt P48730).
For assay [5], the target named is Glycogen synthase kinase-3 beta (Homo sapiens) (UniProt P49841).
Glycogen synthase kinase-3 beta (Homo sapiens), sequence (P49841 whole entry, looked up): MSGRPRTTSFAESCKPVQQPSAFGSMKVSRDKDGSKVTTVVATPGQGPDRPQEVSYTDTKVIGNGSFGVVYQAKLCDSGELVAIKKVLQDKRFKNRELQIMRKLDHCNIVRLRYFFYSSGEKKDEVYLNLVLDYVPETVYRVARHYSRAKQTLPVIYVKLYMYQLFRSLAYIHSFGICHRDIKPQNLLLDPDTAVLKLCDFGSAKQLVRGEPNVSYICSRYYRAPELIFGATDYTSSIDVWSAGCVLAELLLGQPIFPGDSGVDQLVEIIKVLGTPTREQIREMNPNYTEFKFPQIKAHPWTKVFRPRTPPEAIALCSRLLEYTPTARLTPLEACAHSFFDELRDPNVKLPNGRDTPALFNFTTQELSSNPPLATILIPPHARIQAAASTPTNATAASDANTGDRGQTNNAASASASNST
For assay [6], the target named is Mitogen-activated protein kinase 1 (Homo sapiens) (UniProt P28482).
Mitogen-activated protein kinase 1 (Homo sapiens), sequence (P28482 whole entry): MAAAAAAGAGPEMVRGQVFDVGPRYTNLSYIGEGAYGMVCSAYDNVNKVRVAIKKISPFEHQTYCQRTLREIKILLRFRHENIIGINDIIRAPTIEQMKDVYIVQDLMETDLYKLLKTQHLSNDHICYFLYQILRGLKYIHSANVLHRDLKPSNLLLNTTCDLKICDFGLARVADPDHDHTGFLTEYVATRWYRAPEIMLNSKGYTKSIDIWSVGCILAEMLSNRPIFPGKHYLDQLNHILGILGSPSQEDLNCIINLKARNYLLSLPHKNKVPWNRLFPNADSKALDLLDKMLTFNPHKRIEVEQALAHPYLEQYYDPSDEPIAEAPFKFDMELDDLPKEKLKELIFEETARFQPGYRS
Assay [7] addresses T1, Aurora kinase A (Homo sapiens) (UniProt O14965).
T1 sequence (whole entry): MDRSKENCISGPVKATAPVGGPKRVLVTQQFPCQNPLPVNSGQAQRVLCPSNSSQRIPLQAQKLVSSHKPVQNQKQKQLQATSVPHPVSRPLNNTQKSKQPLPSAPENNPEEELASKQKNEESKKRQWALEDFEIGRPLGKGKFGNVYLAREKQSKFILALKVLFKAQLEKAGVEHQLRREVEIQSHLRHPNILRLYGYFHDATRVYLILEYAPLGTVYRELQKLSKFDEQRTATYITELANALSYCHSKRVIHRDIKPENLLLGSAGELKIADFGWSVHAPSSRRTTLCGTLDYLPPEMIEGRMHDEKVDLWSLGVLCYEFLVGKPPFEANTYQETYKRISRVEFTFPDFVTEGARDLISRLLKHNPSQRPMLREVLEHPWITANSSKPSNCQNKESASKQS

Assay [8] concerns the target T2, Transcription intermediary factor 1-alpha (Homo sapiens) (UniProt O15164).
T2 sequence (whole entry): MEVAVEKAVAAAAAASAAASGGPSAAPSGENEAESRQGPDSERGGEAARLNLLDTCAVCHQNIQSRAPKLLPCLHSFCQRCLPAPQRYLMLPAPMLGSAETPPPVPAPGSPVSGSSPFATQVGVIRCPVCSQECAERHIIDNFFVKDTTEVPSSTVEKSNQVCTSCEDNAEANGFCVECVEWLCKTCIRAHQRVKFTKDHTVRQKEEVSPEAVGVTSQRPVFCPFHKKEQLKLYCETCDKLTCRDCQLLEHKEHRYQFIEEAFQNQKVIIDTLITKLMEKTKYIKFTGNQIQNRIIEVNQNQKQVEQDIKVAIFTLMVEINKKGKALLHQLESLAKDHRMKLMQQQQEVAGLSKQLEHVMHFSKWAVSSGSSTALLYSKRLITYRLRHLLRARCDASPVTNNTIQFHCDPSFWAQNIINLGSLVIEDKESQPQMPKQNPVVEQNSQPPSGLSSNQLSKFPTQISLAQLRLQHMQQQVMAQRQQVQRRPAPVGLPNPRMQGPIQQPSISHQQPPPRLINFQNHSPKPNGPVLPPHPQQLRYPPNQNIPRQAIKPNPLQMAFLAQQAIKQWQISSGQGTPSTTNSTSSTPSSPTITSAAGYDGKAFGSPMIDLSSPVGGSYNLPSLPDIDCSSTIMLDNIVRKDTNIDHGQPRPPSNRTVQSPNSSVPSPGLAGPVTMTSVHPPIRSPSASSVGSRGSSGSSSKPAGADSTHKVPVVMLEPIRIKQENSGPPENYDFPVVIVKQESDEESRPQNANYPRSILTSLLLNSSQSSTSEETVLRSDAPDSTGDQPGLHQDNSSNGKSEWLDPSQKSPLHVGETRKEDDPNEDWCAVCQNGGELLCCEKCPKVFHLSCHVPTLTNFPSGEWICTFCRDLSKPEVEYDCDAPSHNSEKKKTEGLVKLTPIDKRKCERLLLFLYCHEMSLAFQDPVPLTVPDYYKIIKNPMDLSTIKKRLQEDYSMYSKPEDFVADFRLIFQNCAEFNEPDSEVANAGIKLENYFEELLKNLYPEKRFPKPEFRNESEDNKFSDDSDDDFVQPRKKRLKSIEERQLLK

Residues, ends and D or L forms follow the SMILES beside them. *: point of attachment. Cbz = O=C(OCc1ccccc1)*; CH2F = FC*

By ΔTm is commonly meant the change in melting temperature against a reference sample.

Tyrosine-protein kinase ABL1 (Homo sapiens), sequence (P00519 whole entry): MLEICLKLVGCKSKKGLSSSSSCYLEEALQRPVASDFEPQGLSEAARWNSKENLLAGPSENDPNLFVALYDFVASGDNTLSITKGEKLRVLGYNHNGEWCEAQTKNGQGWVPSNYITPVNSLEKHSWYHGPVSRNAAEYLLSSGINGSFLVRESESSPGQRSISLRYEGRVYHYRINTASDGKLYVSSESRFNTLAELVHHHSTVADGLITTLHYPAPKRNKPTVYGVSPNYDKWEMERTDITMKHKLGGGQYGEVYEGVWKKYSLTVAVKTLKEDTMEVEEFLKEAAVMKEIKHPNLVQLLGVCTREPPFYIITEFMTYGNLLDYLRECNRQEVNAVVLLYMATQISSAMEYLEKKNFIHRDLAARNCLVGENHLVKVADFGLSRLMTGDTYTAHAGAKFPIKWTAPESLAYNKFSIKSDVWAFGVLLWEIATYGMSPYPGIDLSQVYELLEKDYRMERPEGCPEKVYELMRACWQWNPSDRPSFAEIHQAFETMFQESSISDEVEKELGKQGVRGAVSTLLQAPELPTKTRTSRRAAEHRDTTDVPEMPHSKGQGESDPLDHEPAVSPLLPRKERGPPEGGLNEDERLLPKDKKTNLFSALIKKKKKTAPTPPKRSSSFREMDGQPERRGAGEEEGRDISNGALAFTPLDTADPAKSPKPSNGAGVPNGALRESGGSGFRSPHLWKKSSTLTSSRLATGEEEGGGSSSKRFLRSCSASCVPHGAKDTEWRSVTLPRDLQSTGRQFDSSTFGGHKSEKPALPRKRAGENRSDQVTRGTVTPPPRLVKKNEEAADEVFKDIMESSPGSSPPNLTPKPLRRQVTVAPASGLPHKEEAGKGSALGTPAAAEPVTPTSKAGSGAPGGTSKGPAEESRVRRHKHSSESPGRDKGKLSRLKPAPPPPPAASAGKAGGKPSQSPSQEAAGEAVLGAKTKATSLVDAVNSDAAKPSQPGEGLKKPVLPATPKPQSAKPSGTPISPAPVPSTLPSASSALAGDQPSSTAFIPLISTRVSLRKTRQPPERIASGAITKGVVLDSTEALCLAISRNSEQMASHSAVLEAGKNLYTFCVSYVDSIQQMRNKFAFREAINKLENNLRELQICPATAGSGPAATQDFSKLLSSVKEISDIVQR
Casein kinase I isoform delta (Homo sapiens), sequence (P48730 whole entry, looked up, canonical isoform): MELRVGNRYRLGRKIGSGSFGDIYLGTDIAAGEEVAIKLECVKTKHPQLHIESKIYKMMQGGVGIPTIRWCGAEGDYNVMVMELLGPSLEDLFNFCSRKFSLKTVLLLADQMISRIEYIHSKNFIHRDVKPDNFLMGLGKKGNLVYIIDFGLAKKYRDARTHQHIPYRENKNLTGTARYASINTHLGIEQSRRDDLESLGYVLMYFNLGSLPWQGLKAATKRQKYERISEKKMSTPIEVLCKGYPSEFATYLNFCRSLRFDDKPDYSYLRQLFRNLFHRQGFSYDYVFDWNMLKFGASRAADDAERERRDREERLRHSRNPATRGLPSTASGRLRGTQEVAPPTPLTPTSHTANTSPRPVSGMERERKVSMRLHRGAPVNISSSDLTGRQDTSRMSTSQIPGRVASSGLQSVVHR

Consider `Nc1cccc(Nc2ncc(-c3ccc(Cl)cc3)o2)c1`, for which the ΔTm in assay [1] worked out at 9.33 °C; in assay [2], 0.39 °C; in assay [3], 9.01 °C; in assay [4] it was 0.43 °C; in assay [5], 7.51 °C; in assay [6], 0.54 °C. Besides, the values for the thermal shift (ΔTm) in assay [7] and in assay [8] were 6.87 °C and -0.45 °C, respectively.
On to `N[C@@H](CC(=O)Nc1ccc(Oc2cc(F)c(F)cc2Br)cc1)C(=O)O`, for which the ΔTm in assay [1] was 0.75 °C; in assay [2], -3.05 °C; in assay [3], -0.04 °C; in assay [4], 0.11 °C; in assay [5], -0.55 °C; in assay [6], 0.24 °C. In addition, the ΔTm is -2.19 °C in assay [7] and 0.54 °C in assay [8].
Regarding `O=C(CN1CCN(c2ccc(F)cn2)CC1)Nc1nc2c(s1)CCCC2`, the ΔTm in assay [1] was 0.42 °C; in assay [2] it was -2.75 °C; in assay [3], 0.14 °C; in assay [4], -0.25 °C; in assay [5] it was 0.02 °C; in assay [6], 0.86 °C. Besides, the ΔTm in assay [7] is -1.16 °C; in assay [8], -2.28 °C.
On to `CN(CCOc1ccc(-c2ccc3c(c2)OCO3)cc1C(C)(C)C)CC(=O)O`, for which the thermal shift (ΔTm) was 0.97 °C in assay [1]; -3.79 °C in assay [2]; -0.18 °C in assay [3]; -0.21 °C in assay [4]; -0.2 °C in assay [5]; 0.46 °C in assay [6]. Moreover, the shift in melting temperature (ΔTm) is -0.74 °C in assay [7] and -0.19 °C in assay [8].
On to `COC(=O)CC[C@H](NC(=O)[C@H](C)NC(=O)OCc1ccccc1)C(=O)N[C@H](C(=O)N[C@@H](CC(=O)OC)C(=O)CF)C(C)C` (Cbz-AE(OMe)VD(OMe)-CH2F), for which the shift in melting temperature (ΔTm) in assay [1] is 0.32 °C; in assay [2] it was -1.14 °C; in assay [3], -0.09 °C; in assay [4] it was -0.04 °C; in assay [5] it was -0.78 °C; in assay [6] it was -0.86 °C. Moreover, the ΔTm in assay [7] is -1.1 °C; in assay [8], -1.06 °C.
In the case of `O=C(O)/C(S)=C/c1ccc(I)cc1`, the shift in melting temperature (ΔTm) in assay [1] was 0.07 °C; in assay [2] it was -3.45 °C; in assay [3], -1.16 °C; in assay [4] it was -0.16 °C; in assay [5], -8.42 °C; in assay [6] it was -1.42 °C. The ΔTm was 0.99 °C in assay [7] and -0.27 °C in assay [8].
For `C[C@@H](Oc1ccc(CNC(=O)c2cccnc2Oc2ccc3c(c2)OCO3)c(F)c1)C(=O)O`, the ΔTm in assay [1] was 0.69 °C; in assay [2] it was -1.71 °C; in assay [3], 0.09 °C; in assay [4], -0.5 °C; in assay [5], -0.12 °C; in assay [6] it was 0.23 °C. The figures for the ΔTm in assay [7] and in assay [8] were -1.52 °C and -0.05 °C, respectively.
For `Cn1ncc2c(-c3c(-c4ccc(F)cn4)nn4c3COC(C)(C)C4)ccnc21`, the ΔTm was 0.22 °C in assay [1]; 0.28 °C in assay [2]; -0.29 °C in assay [3]; 1.41 °C in assay [4]; -0.58 °C in assay [5]; 0.32 °C in assay [6]. The values for the ΔTm in assay [7] and in assay [8] were -1.67 °C and -1.33 °C, respectively.
For `COC[C@H](NC(=O)c1ccn(S(C)(=O)=O)c1)C(=O)Nc1nc(-c2cccc(-c3ccn(C)n3)c2)cs1`, the ΔTm in assay [1] is 0.67 °C; in assay [2], -0.81 °C; in assay [3], 0.17 °C; in assay [4], 0.35 °C; in assay [5], -3.25 °C; in assay [6], 0.35 °C. In addition, the ΔTm in assay [7] was -2.2 °C; in assay [8], -1.12 °C.
For `O=C(c1cc(O)c(O)c([N+](=O)[O-])c1)c1ccccc1F`, the ΔTm in assay [1] is 0.42 °C; in assay [2], -1.18 °C; in assay [3] it was 0.1 °C; in assay [4], 0.37 °C; in assay [5] it was 0.05 °C; in assay [6] it was 0.25 °C. Also, the ΔTm in assay [7] was -1.23 °C; in assay [8], 0.61 °C.
For the compound `O=C(O)CCNC(=S)NCCCC[C@H](NS(=O)(=O)c1cccc(F)c1)C(=O)N[C@@H](Cc1c[nH]c2ccccc12)C(=O)NC1CCC1`, the ΔTm in assay [1] is 0.2 °C; in assay [2], -3.5 °C; in assay [3] it was -0.16 °C; in assay [4] it was -0.24 °C; in assay [5] it was -0.19 °C; in assay [6], 0.22 °C. Also, the ΔTm in assay [7] is -2.13 °C; in assay [8] it was -1.96 °C.

The values above are taken from ChEMBL document CHEMBL5724796, “Tm Shift (DSF) assay results for EUbOPEN Chemogenomics Library” (2024).
